Compound activity from PubChem.
JMJD2A Tudor: qHTS Assay for Inhibitors of JMJD2A-Tudor Domain. Potency, µM (series often up to 114 µM), inactives show top-dose activity change, negative = inhibition, hits mostly inhibitors. AlphaScreen JMJD2A-Tudor / H3K4me3 peptide binding. AID 504339, 2011. 390,000 tested, 4.4% active. Lysine-specific demethylase 4A (Homo sapiens), O75164; further: potency means the concentration at half of the fitted maximal effect; on the % scale 0 is the no-effect control and ±100 the full control effect; nearly all actives have a fitted effect of over 50% in size
PI5P4Ka inh: qHTS for Inhibitors of phosphatidylinositol 5-phosphate 4-kinase (PI5P4K); PI5P4Kalpha enzyme, ADP-Glo luminescence, 60 min; stronger effect = lower value; max response, %; 330,000 tested, 1.2% active; AID 652105, 2013; active means max response of -50% or lower; inconclusive means between -30% and -50%; inactive means -30% or higher; further: value at the top dose of about 77 µM; on the % scale 0 is the no-effect control and ±100 the full control effect
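qHTS, 1536-well: enzyme/substrate mix, compound by pin tool, 5 microM ATP final; RT 60 min; ADP-Glo reagents 1 (45 min) then 2 (30 min); luminescence.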
JMJD2E inh: qHTS Assay for Inhibitors of Human Jumonji Domain Containing 2E (JMJD2E); Lysine-specific demethylase 4E (Homo sapiens), B2RXH2; JMJD2E catalytic domain, FDH-coupled NADH fluorescence (FDH is formaldehyde dehydrogenase); 230,000 tested, 1.6% active; Potency, µM (titrated, usually from 57.1 µM), for inactives: at the highest dose activity change, negative = inhibition, most hits filed as inhibitors; active means well fitted inhibition curve with a large enough effect, not every such curve was filed as active; inconclusive means small, poorly fitted or top-dose-only effect, or another doubt; inactive means no such curve, though single readings can be large or run the other way;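 further: potency means the concentration at half of the fitted maximal effect; 0% = wells with enzyme and -100% = buffer wells without enzyme; nearly all actives have a fitted effect of over 50% in size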
L3MBTL1 inh: qHTS Assay for the Inhibitors of L3MBTL1; Lethal(3)malignant brain tumor-like protein 1 (Homo sapiens), Q9Y468; AlphaScreen L3MBTL1–H3K9me1 peptide binding; Potency, µM (highest dose often 57.1 µM), for inactives: at the top dose activity, negative = inhibition, usual class: inhibitors; 230,000 tested, 0.66% active; AID 485360, 2010; further: potency means the concentration at half of the fitted maximal effect; on the % scale 0 is the no-effect control and ±100 the full control effect; nearly all actives have a fitted effect of over 60% in size
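Read-out is AlphaScreen signal from streptavidin donor and nickel chelate acceptor beads (10 ug/mL final each) bridging L3MBTL1 (50 nM) and biotinylated K9-monomethylated H3(1-15) peptide (75 nM), after 30 min compound exposure at room temperature.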
HP1b binding inh: HTS for Inhibitors of HP1-beta Chromodomain Interactions with Methylated Histone Tails; Chromobox protein homolog 1 (Homo sapiens), P83916; AlphaScreen HP1-beta / biotin-H3K9me3 peptide binding; Potency, µM (titrated, usually from 114 µM), for inactives: top-dose activity change, negative = inhibition, most hits filed as inhibitors; 390,000 tested, 0.56% active; further: potency means the concentration at half of the fitted maximal effect; nearly all actives have a fitted effect of over 70% in size
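Compound inhibition of the preformed complex between 50 nM HP1-beta and 50 nM biotinylated H3K9me3 peptide was read by AlphaScreen. Buffer was PBS pH 7.4 with 0.01% Tween-20. Incubations ran 30 min at room temperature, with 10 ug/mL donor/acceptor beads.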
BAZ2B block: qHTS Assay for Inhibitors of BAZ2B; Bromodomain adjacent to zinc finger domain protein 2B (Homo sapiens), Q9UIF8; Potency, µM (highest dose often 114 µM), inactives show at the highest dose activity change, negative = inhibition, most hits filed as inhibitors; AlphaScreen BAZ2B-H3K14Ac peptide displacement; 360,000 tested, 4.4% active; further: potency means the concentration at half of the fitted maximal effect; on the % scale 0 is the no-effect control and ±100 the full control effect; nearly all actives have a fitted effect of over 60% in size
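Multi-concentration screen (max 110 uM) measuring displacement of acetylated histone H3 peptide from BAZ2B by AlphaScreen, using 50 nM protein, 50 nM peptide and 10 ug/mL streptavidin donor plus Ni-chelate acceptor beads.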
Starred values were filed as active, the others as inactive; u = inconclusive; x = not tested or not shown; [ ] = remark or other dose. Most compounds without a hit are left out; they make up all but 5.7% or so of the library. Unless noted, the call rests on the fitted dose curve; in most records, active means well fitted inhibition curve with a large enough effect; inconclusive means small, poorly fitted or top-dose-only effect; inactive means no such curve, though single readings can be large or run the other way.

SMILES	JMJD2A Tudor	PI5P4Ka inh	JMJD2E inh	L3MBTL1 inh	HP1b binding inh	BAZ2B block
Cc1cc(NS(=O)(=O)c2ccc3c(c2)CCC(=O)N3)ccc1F	-13.5%	x	x	x	x	x
COc1ccc(F)cc1S(=O)(=O)n1cc(C)nc1-c1ccccc1	22.4µM*	u	7.9%	6.4%	1.0%	-7.5%
COc1cc(OC)c(NC2=C(c3ccc(C(F)(F)F)cc3)C(=O)c3ccccc32)cc1Cl	20µM*	x	x	x	u	u
CCN(CC)CCOCCOC(=O)C1(c2ccccc2)CCCC1	31.6µM*	-2.5	u	x	12.5%	x
CCOC(=O)Cc1csc(NC(=O)c2ccc(NC(C)=O)cc2)n1	20µM*	5.6	1.7%	-3.9%	16.3%	-37.4%
COC(=O)c1cc2sccc2n1CC(=O)Nc1cc(Cl)ccc1OC	5.5%	x	x	x	23.6%	-0.1%
O=C(c1cc(=O)[nH]c2ccccc12)N1CCN(c2cccc(C(F)(F)F)c2)CC1	u	-27.6	u	-5.3%	u	-19.0%
O=C(O)CCCC(=O)Nc1ccccc1C(=O)N1CCOCC1	-6.3%	2.9	2.0%	x	6.4%	6.5%
CCCNC(=O)c1ccc(-c2nc3ccccc3s2)s1	-23.9%	-10.8	u	x	20.5%	4.47µM*
O=C(NCCc1ccccc1)c1ccc2c(c1)S(=O)(=O)c1cc(Cl)ccc1C2=O	-18.1%	2.8	x	-4.8%	8.0%	-11.9%
Cc1nnc(SCC2=C(C(=O)O)N3C(=O)C(NC(=O)c4cc(F)c(F)cc4Cl)C3SC2)s1 (stereo unspecified)	-25.8%	1.6	-9.0%	x	9.5%	79.4µM*
O=C(CCc1nc(-c2ccccc2F)no1)Nc1cccc(C(F)(F)F)c1	-1.4%	x	x	x	51.0%	-2.8%
COc1ccc2c3c(cccc13)C(=O)N(O)C2=O	-12.9%	-2.8	u	-3.3%	19.5%	-29.6%
O=C1/C(=C/c2ccccc2)CCCc2ccccc21	100µM*	10.5	3.4%	13.0%	116.0%	85.8%
COc1ccc(CNCCNC(=O)c2ccco2)c(OC)c1OC	u	-1.1	-20.4%	x	u	u
COc1ccc([C@]23Cc4cc(OC)c(OC)cc4C(O2)c2c(c4ccccc4oc2=O)O3)cc1	x	x	x	x	x	10µM*
O=c1oc2ccccc2n1CCCOc1ccccc1Cl	80.5%	x	x	x	110.6%	105.0%
Cc1ccc(OCCCCN2CCCCC2)cc1	-7.3%	1.3	x	0.6%	30.7%	-30.3%
CC1=NN(C(N)=S)C(=O)C1N=Nc1cccc(C(=O)O)c1 (stereo unspecified)	3.98µM*	-21.3	x	2.4%	11.6%	-22.1%
CCCCNCCCOc1ccc(C)cc1Br	20µM*	5.2	u	6.7%	u	56.2µM*
Cc1cccc(OCCSc2nc3ccc(NC(=O)COc4ccccc4)cc3s2)c1	-13.6%	x	x	x	49.5%	u
COc1cc(/C=N/Nc2cccc(C)c2)cc(Br)c1O	50.1µM*	u	0.8%	-8.8%	u	44.7µM*
COc1ccc(-c2nc(CSCC(=O)N3CCN(c4cccc(C)c4)C(C)C3)c(C)o2)cc1OC (stereo unspecified)	56.2µM*	0.5	-1.3%	-24.0%	-24.5%	44.7µM*
c1cc(C2CCN(Cc3nc(-c4ccc5c(c4)OCO5)no3)CC2)ccn1	79.4µM*	2.8	-1.4%	-15.1%	10.3%	56.2µM*
O=C(Cn1nc(-c2cccc(Cl)c2)ccc1=O)NCC1COCCO1 (stereo unspecified)	3.1%	-0.8	x	1.6%	41.4%	79.4µM*
SMILES	JMJD2A Tudor	PI5P4Ka inh	JMJD2E inh	L3MBTL1 inh	HP1b binding inh	BAZ2B block
Cc1c(C(=O)N2CCN(c3ccccc3)CC2)oc2c1C(=O)CC(C)(C)C2	-10.3%	-0.5	x	x	18.8%	-24.6%
Cc1nc2c(s1)sc1ccccc12	-2.0%	0.2	4.8%	2.2%	75.9%	22.0%
COc1ccc(Br)c(Cn2c(C)c(C(=O)NCc3ccccc3C(F)(F)F)sc2=O)c1	x	2.9	x	x	x	x
COc1cc(/C=C2\SC(=S)N(Nc3ccccc3)C2=O)ccc1O	44.7µM*	u	7.8%	u	50.1µM*	39.8µM*
O=C(Nc1ccccn1)C12CC3CC(C1)CC(C(=O)Nc1ccccn1)(C3)C2	-4.6%[57.1 µM]	0.5	4.7%	-8.8%	53.8%	u
CCOC(=O)c1noc2ncnc(N3CCN(c4cccc(Cl)c4)CC3)c12	-15.0%	x	x	x	51.2%	-3.7%
CC(=O)N1CCN(c2ccc(NC(=O)c3cc4ccccc4o3)cc2)CC1	0.0%	-0.1	x	-2.7%	28.6%	-24.1%
O=[N+]([O-])c1cccc(C=NNc2ccc3ccccc3n2)c1O	22.4µM*	u	x	x	18.5%	x
Cc1ccccc1CN1CCN(Cc2ccccc2C(F)(F)F)CC1	2.82µM*	x	u	x	-32.2%	28.2µM*
COc1cccc(-c2nc(NC(C)C)c3ccccc3n2)c1O	50.1µM*	x	3.3%	-7.9%	-22.5%	u
OC(CNCCNc1ncccc1C(F)(F)F)Cn1ccc2ccccc21 (stereo unspecified)	-24.3%	4.7	9.9%	-2.1%	-19.6%	-17.7%
O=C1CN=C(Nc2ccccc2Cl)N1Cc1ccc2c(c1)OCO2	89.1µM*	-3.3	-12.4%	9.6%	69.5%	-8.5%
COCCn1c(-c2cccs2)csc1=Nc1cccnc1	u	-7.5	u	x	-3.9%	44.7µM*
